# Data: PubChem BioAssay (NCATS)
# “And” between values parts separate entries of the source, which are not always exact repeats. Equal values may be shown once. Records with an inconclusive call do not appear. Some structures have more than one record in an assay (separate samples or runs), and their calls can disagree. The source made the active and inactive calls. Calls follow the shape of the dose curve; as a rule, active = well fitted curve in either direction with a large enough effect (not every such curve was filed as active); inconclusive = small, poorly fitted or top-dose-only effect, or another doubt; inactive = flat fitted curve, though single readings scatter.
# Target: Mitogen-activated protein kinase 10 (Mus musculus) (UniProt Q61831)
# Experiment: JNK3 AlphaScreen Assay (AID 530);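 also: kinase came from lysate of stimulated human HepG2 cells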;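 as to activity change, negative = inhibition: signal reports phosphorylation of biotinylated GST-cJun 1-79 at Ser73 with 10 µM ATP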
# Conditions: JNK3 lysate, c-Jun phosphorylation; series mostly up to 57.1 µM; activity change, negative = inhibition: at the top concentration
# Summary of the method: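 HepG2 lysate (IL-1b/TNFa pre-activated) + biotin-GST-cJun 1-79 + anti-pSer73 cJun; cpd titration, 15 min RT; ATP 10 uM start; Tris pH 7.6, MgCl2, DTT, vanadate; beads in EDTA buffer; AlphaScreen.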
# % is scaled to controls: 0 for no effect and ±100 for the full control effect; potency is read from the fitted curve at half-maximal effect.
Structure (SMILES),"activity change, negative = inhibition",Potency
Nc1ccc(O)c(C(=O)O)c1,-27% (inactive),–
CN1CCc2ccccc2Cc2[nH]c3ccccc3c2CC1,–,inactive
Cc1ccc(C(=O)c2ccc(CC(=O)O)n2C)cc1,1.95% [at 25.6 µM] (inactive),–
c1cnc2c(c1)ccc1cccnc12,–,inactive
Cc1ccc(O)c(N=Nc2ccccc2)n1,-17.1% (inactive),–
O=C(Nc1ccccc1)c1cc([N+](=O)[O-])ccc1Cl,–,inactive
COc1cc(/C=C/C(=O)CC(=O)/C=C/c2ccc(O)c(OC)c2)ccc1O,21.6% (inactive),–
COC(=O)c1c(C)[nH]c(C)c1C(=O)c1ccccc1Cc1ccccc1,–,inactive
O=C(O)c1cc([N+](=O)[O-])ccc1NCCCc1ccccc1,8.17% (inactive),–
N#C/C(=C\c1ccc(O)c(O)c1)C(=O)NCc1ccccc1,-16.5% (inactive),–
CN1CCc2cc(NC(=O)Nc3cccnc3)ccc21,7% (inactive),–
NCCNC(=O)c1ncsc1-c1cccc(F)c1,8.58% (inactive),–
CCCSc1ccc2nc(NC(=O)OC)[nH]c2c1,-12.6% [at 25.6 µM] (inactive),–
CC(C)(C=O)Cc1cc(C(C)(C)C)c(O)c(C(C)(C)C)c1,18% (inactive),–
Nc1cc(-c2ccncc2)c[nH]c1=O,-2.3% [at 25.6 µM] (inactive),–
C[N+]1(C)CCC(OC(=O)C(c2ccccc2)c2ccccc2)CC1,-0.733% (inactive),–
C=C[C@H]1CN2CC[C@@H]1C[C@@H]2[C@@H](O)c1ccnc2ccc(OC)cc12,–,inactive

Structure (SMILES),"activity change, negative = inhibition",Potency
O=C(O)Cc1ccc(-c2ccccc2)cc1,0.316% [at 25.6 µM] (inactive),–
CC(=O)SCC[N+](C)(C)C,-8.53% (inactive),–
Cc1c(Nc2ncccc2C(=O)O)cccc1C(F)(F)F,-1.33% [at 25.6 µM] (inactive),–
NC[C@@H]1O[C@H](C23CC4CC(CC(C4)C2)C3)Cc2c1ccc(O)c2O,–,inactive
O=C(O)c1ccccc1Nc1cccc(C(F)(F)F)c1,-0.96% [at 25.6 µM] (inactive),–
CN=c1nc(-c2ccccc2)n(-c2ccccc2)s1,-6.21% (inactive),–
C[N+](C)(CCCCCC[N+](C)(C)CCCN1C(=O)c2cccc3cccc(c23)C1=O)CCCN1C(=O)c2cccc3cccc(c23)C1=O,6.27% (inactive),–
CN(C)C(N)=NCCC[C@H](N)C(=O)O,8.21% (inactive),–
CC1(C)S[C@@H]2[C@H](NC(=O)[C@H](N)c3ccccc3)C(=O)N2[C@H]1C(=O)O,28% (inactive),–
N[C@H](CCCP(=O)(O)O)C(=O)O,–,inactive
Oc1cc2c(cc1O)CN(C(=S)NCCc1ccc(Cl)cc1)CCC2,–,inactive and 10 µM (active)
NCCCS(=O)(=O)O,17.8% (inactive),–
Cc1c(N)c(=O)n(-c2ccccc2)n1C,-10.7% [at 25.6 µM] (inactive),–
Fc1ccc(C(OCCCc2cnc[nH]2)c2ccc(F)cc2)cc1,-15.3% (inactive),–
NO,-0.852% (inactive),–
NC(=O)C(=O)O,17.2% (inactive),–
COc1cc2c(CCNC(C)=O)c[nH]c2cc1Cl,-11.8% (inactive),–
